Data on 16 compounds can be found in PubChem BioAssay (EPA / NIEHS).

Where “and” joins values, the source holds several entries; their conditions need not be identical. Equal entries are not always repeated. Calls of active or inactive are those of the source. How the source made its calls: active means hit-call score of the fitted dose curve at least 0.9, where 1 is the maximum; inactive means score below 0.9.

Test system in one test: not listed separately
In words: CCTE_Padilla_ZF_Score.Any: CCTE's 144 Hour Post-fertilization zebrafish Assay Score for Any Mortality or Malformation, Padilla Lab (AID 2284416). How it is done:
CCTE_Padilla_ZF_Phenotype_Score is a whole embryo, multiplexed assay using zebrafish ova exposed for 144 hours post fertilization on a 96-well plate.CCTE_Padilla_ZF_Score.Any is one of one assay component(s) measured or calculated from the CCTE_Padilla_ZF_Phenotype_Score assay. It is designed to make measurements of zebrafish development as detected with brightfield microscopy of developing zebrafish embryos.Data from the assay component CCTE_Padilla_ZF_Score.Any was analyzed into 1 assay endpoints. This assay endpoint, CCTE_Padilla_ZF_Score.Any, was analyzed in the positive analysis fitting direction relative to DMSO as the negative control and baseline of activity. Using a type of viability reporter, gain-of-signal activity can be used to understand changes in developmentals as they relate to the whole embryo. To generalize the intended target to other relatable targets, this assay endpoint is annotated to the zebrafish development intended target family, where the subfamily is embryonic morphogenesis and mortality.
Zebrafish husbandry: Wild type adult zebrafish (Danio rerio; undefined outbred stock obtained from Aquatic Research Organisms, Hampton, NH, 03842) were housed in an AAALAC-approved animal facility at 28C with a 14:10 h light: dark cycle (lights on at 08:30 h). Adult fish (2-3 females per male; density = 15-20 adults per tank) were kept in one of several 9-liter (L) flow-through colony tanks (Aquaneering Inc., San Diego, CA). All adults in a colony tank were placed in a 2 L (static) breeding tank (Aquatic Habitats, Apopka, FL) one hour prior to light onset. Typically, adults from two to three colony tanks were mated on the same day. Two hours after light onset the adults were returned to the colony tank. All embryos were gathered from each breeder tank, pooled, and placed in a 28C water bath for 2 h, followed by two washes with 0.06% bleach (v/v) in 10% Hanks' Balanced Salt Solution (13.7 mM NaCl 0.54 mM KCl, 25 uM Na2HPO4, 130 uM CaCl2 100 um MgSO4 and 420 um NaHCO3,), hereafter referred to as Hanks' solution, for 5 min in order to remove any residual bacteria or fungi. Immediately following washing, the embryos were examined, and healthy embryos were separated from dead or unfertilized eggs and moved into fresh Hanks'. Chemical exposures: Zebrafish embryos were exposed in 96-well plates. Between 6- and 8-hours post fertilization (hpf), healthy embryos (with chorions) were transferred, one embryo per well, into 96 well (0.5 mL) microtiter plates (Cell Culture-Treated, Flat-Bottom Microplate 96 well [Corning Costar, Kennebunk, ME; Cat 09-761-145]) filled with 200 uL of Hanks' solution. A random number generator was used to assign the order in which the rows of embryos were plated in 96 well plates each week. After plating, the embryos were dosed with 0.8 uL of the chemical dosing solution then immediately sealed with AlumaSeal II (Excel Scientific Inc, Victorville, CA) to prevent volatilization of the chemicals, and then placed in a leakproof secondary container. These containers were placed in an incubator maintained on a 14:10 h light: dark cycle at 26C for rearing. On 5 dpf, live larvae were gently moved out of the plate with test chemicals and into a new 96 well mesh plate (Millipore Corp., Bedford, MA) with just the Hanks' solution. Once within the mesh well plate, the animals were rinsed with 400 uL of fresh Hanks' three times, and then the plates were covered with a non-adhesive material (Microseal A, BioRad, Hercules, CA), plate lid added, and then plate sides wrapped in Parafilm (PM992, Bermis Company, Neenah, WI), and returned to the incubator. […]
In the case of `NS(=O)(=O)C(F)(F)C(F)(F)C(F)(F)C(F)(F)C(F)(F)C(F)(F)C(F)(F)C(F)(F)F`, the AC50 is 0.747 µM (active).
Consider `O=S(=O)(O)C(F)(F)C(F)(F)C(F)(F)C(F)(F)F`, for which the compound was called inactive.
For the compound `O=C(O)C(F)(F)C(F)(F)C(F)(F)C(F)(F)C(F)(F)F`, the call was inactive.
Turning to `O=C(O)C(F)(F)C(F)(F)C(F)(F)C(F)(F)C(F)(F)C(F)(F)C(F)(F)C(F)(F)C(F)(F)F`, the AC50 is 10.7 µM (active).
The same measure, in the same setting: under `O=C(O)C(F)(F)C(F)(F)C(F)(F)C(F)(F)C(F)(F)C(F)(F)C(F)(F)C(F)(F)F` stands 29.1 µM (active).
Consider `O=S(=O)(O)C(F)(F)C(F)(F)C(F)(F)C(F)(F)C(F)(F)C(F)(F)F`, for which the AC50 was 36.4 µM (active) and 34.4 µM (active).

The subject of a further test is TTR (gene 7276). Kind of test: CCTE_GLTED_hTTR_0.125uM: CCTE's human Transthyretin (hTTR) Inhibition Assay, with 0.125uM TTR, Great Lakes Toxicology and Ecology Division (GLTED) Lab (AID 2284431).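 Further: hits lower the fluorescence signal relative to DMSO baseline.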 The method, boiled down: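 Fluorescence (380 ex, 475 em) reported the ANSA probe remaining bound to 0.125uM human transthyretin. Chemicals were incubated with the protein for 2 hours; activity was scored as loss of signal against DMSO negative control.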
Consider `Clc1ccc(C(Cl)(Cl)Cl)cc1`, for which the AC50 is 1.04 µM (active).
Turning to `CCC(C)c1cc([N+](=O)[O-])cc([N+](=O)[O-])c1O` (configuration not stated), the AC50 was 0.0883 µM (active).
On the same count and under the same terms, to `NS(=O)(=O)C(F)(F)C(F)(F)C(F)(F)C(F)(F)C(F)(F)C(F)(F)C(F)(F)C(F)(F)F` belongs 0.683 µM (active); to `Oc1ccc(C(c2ccc(O)cc2)(C(F)(F)F)C(F)(F)F)cc1`, 2.53 µM (active); to `O=S(=O)(O)C(F)(F)C(F)(F)C(F)(F)C(F)(F)F`, 2.08 µM (active).
Still for that read-out and setting: under `O=C(O)C(F)(F)C(F)(F)C(F)(F)C(F)(F)C(F)(F)F` stands 1.92 µM (active); under `CC(c1ccc(O)cc1)(c1ccc(O)cc1)c1ccc(O)cc1`, 1.48 µM (active).
As to `Cc1cc(O)ccc1Cl`, the concentration at half-maximal activity (AC50) is 20.5 µM (active).
Turning to `CC(C)(c1ccccc1)c1ccc(O)cc1`, the AC50 was 0.888 µM (active).
On to `O=C(O)C(F)(F)C(F)(F)C(F)(F)C(F)(F)C(F)(F)C(F)(F)C(F)(F)C(F)(F)C(F)(F)F`, for which the AC50 is 0.646 µM (active).
Still for that read-out and setting: under `CCC(C)(c1ccc(O)cc1)c1ccc(O)cc1` stands 9.26 µM (active); under `Cc1cc(-c2ccc(N)c(C)c2)ccc1N`, 92.7 nM (active) and 178 nM (active); under `CCCCCCCCCc1ccc(O)cc1`, 3.03 µM (active).
On the same count and under the same terms, to `O=C(O)C(F)(F)C(F)(F)C(F)(F)C(F)(F)C(F)(F)C(F)(F)C(F)(F)C(F)(F)F` belongs 0.21 µM (active); to `O=S(=O)(O)C(F)(F)C(F)(F)C(F)(F)C(F)(F)C(F)(F)C(F)(F)F`, 0.0856 µM (active); to `O=NN(c1ccccc1)c1ccccc1`, 14.2 µM (active).

What is called AC50 is the midpoint of the concentration-response curve, whichever way the signal moves.
